From PubChem BioAssay (NCATS)
Calls of active or inactive are those of the source. The call rests on the fitted dose curve; in most records, active means well fitted curve in the direction sought with a large enough effect; inconclusive means small, poorly fitted or top-dose-only effect, or effect the other way, or another doubt; inactive means no such curve, though single readings can be large or run the other way.

Test: Inducers of the Endoplasmic Reticulum Stress Response (ERSR) in human glioma: Validation (AID 504836)
Details: human glioma cells, ER stress response reporter; series mostly up to 38.3 µM
How it was run: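 Stably transfected U87-MG glioma cells carrying a GRP78-based luciferase sensor; 16 h compound incubation. Luminescence end-point read 10 min after Bright-Glo addition at room temperature.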

| Compound | outcome |
| --- | --- |
| CC(C)(Oc1ccc(C2CC2(Cl)Cl)cc1)C(=O)O (centres undefined) | inactive |
| CC(CCc1ccccc1)NCC(O)c1ccc(O)c(C(N)=O)c1 (centres undefined) | inactive |
| Clc1cccc(Cl)c1NC1=NCCN1 | inactive |
| c1ccc2c(c1)CCCC2C1=NCCN1 (centres undefined) | inactive |
| Nc1ccn([C@@H]2O[C@H](CO)[C@@H](O)C2O)c(=O)n1 (some centres undefined) | inactive |
| CCn1nc(C(=O)O)c(=O)c2cc3c(cc21)OCO3 | inactive |
| NC(Cc1ccc(Cl)cc1)C(=O)O (centres undefined) | inactive |
| CCN(CC)CC#CCOC(=O)C(O)(c1ccccc1)C1CCCCC1 (centres undefined) | inactive |
| CN1C(C(=O)Nc2ccccn2)=C(O)c2ccccc2S1(=O)=O | inactive |
| NC(=O)c1cnccn1 | inactive |
| CCN(CC)CCNC(=O)c1cc(S(C)(=O)=O)ccc1OC | inactive |
| CC1COc2c(N3CCN(C)CC3)c(F)cc3c(=O)c(C(=O)O)cn1c23 (centres undefined) | inactive |
| CCOC(=O)C1=C(C)NC(C)=C(C(=O)OC)C1c1cccc([N+](=O)[O-])c1 (centres undefined) | inactive |
| CCO/C([O-])=N/c1c[n+](N2CCOCC2)no1 | inactive |
| Cc1scc2c1N(C(=O)CN1CCN(C)CC1)c1ccccc1NC2=O | inactive |
| CCCCCCCC/C=C\CCCCCCCC(=O)NCc1ccc(O)c(OC)c1 | inactive |
| CCC1(C)CC(=O)NC1=O (centres undefined) | inactive |

| Compound | outcome |
| --- | --- |
| CC(=O)Oc1cc(C(C)C)c(OCCN(C)C)cc1C | inactive |
| Cc1nc2c([nH]1)c(=O)n(C)c(=O)n2Cc1ccco1 | inactive |
| O=c1[nH]cnc2[nH]ncc12 | inactive |
| CNCC(O)c1ccc(O)c(O)c1 (centres undefined) | inactive |
| CCN(CC)CCOC(=O)c1ccc(N)cc1 | inactive |
| CC(CCc1ccc(O)cc1)NCCc1ccc(O)c(O)c1 (centres undefined) | inactive |
| Nc1nc2ccc(OC(F)(F)F)cc2s1 | inactive |
| CCN(CC)C(C)CN1c2ccccc2Sc2ccccc21 (centres undefined) | inactive |
| CC(C)NCC(O)c1cc(O)cc(O)c1 (centres undefined) | inactive |
| Cn1c(=O)c2[nH]cnc2n(C)c1=O | inactive |
| COC(=O)[C@@H]1[C@H]2C[C@H]3c4[nH]c5ccccc5c4CCN3C[C@@H]2CC[C@@H]1O | inactive |
| CCN(Cc1ccncc1)C(=O)C(CO)c1ccccc1 (centres undefined) | inactive |
| NC(N)=NC(=O)Cc1c(Cl)cccc1Cl | inactive |
| NC(=O)c1ncn([C@@H]2O[C@H](CO)[C@@H](O)[C@H]2O)c1O | inactive |
| COc1ccc2cc([C@H](C)C(=O)O)ccc2c1 | inactive |
| CC(=O)OC(C)C[N+](C)(C)C (centres undefined) | inactive |
| CO[C@@]1(NC(=O)CSCC#N)C(=O)N2C(C(=O)O)=C(CSc3nnnn3C)CS[C@@H]21 | inactive |
